# Measurements published in PubChem BioAssay AID652197 (Broad Institute, 2013).
# Where “and” joins values, the source holds several entries; their conditions need not be identical. Equal values may be shown once. Out of some 340,000 compounds screened, about 500 (0.15%) were called active. What follows is part of a selection rich in actives, with near analogues and random picks from the rest. Unmarked numbers belong to inactive results.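 Rule for the calls: active = mean replicate inhibition of at least 30%, or all replicates individually reaching that 30% level; inactive = mean below 30% and not every replicate reaching it.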
# Molecular target: Endoplasmic reticulum aminopeptidase 1 (Homo sapiens) (UniProt Q9NZ08)
# Sequence (Q9NZ08 whole entry, looked up): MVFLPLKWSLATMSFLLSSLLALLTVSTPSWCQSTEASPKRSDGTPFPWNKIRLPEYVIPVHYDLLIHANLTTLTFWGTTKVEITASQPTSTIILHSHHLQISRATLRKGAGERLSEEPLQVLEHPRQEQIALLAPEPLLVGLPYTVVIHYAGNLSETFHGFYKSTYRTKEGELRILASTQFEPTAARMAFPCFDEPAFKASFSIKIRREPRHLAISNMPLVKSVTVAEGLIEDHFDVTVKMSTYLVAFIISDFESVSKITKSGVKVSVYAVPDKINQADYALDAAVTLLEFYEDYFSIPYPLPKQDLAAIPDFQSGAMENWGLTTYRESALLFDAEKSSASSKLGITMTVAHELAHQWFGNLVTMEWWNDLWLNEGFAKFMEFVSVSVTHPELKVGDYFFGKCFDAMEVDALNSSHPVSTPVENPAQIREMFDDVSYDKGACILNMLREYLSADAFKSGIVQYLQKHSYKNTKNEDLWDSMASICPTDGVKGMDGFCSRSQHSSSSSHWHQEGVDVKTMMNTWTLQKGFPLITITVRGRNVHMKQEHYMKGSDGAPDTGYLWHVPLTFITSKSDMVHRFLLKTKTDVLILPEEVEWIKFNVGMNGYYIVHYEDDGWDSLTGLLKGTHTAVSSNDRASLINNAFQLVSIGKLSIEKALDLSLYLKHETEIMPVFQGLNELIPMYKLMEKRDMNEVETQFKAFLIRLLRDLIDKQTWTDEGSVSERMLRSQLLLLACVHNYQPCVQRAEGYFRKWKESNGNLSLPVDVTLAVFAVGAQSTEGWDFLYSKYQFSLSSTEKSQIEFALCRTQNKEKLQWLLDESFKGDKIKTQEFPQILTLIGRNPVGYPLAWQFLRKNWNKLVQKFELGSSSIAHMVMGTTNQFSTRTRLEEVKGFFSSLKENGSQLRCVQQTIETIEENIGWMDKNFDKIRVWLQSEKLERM
# Experiment: inhibition of ERAP1 peptide trimming enzyme – biochemical, single point, plate reader, primary screen (AID 652197);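 note: 0% = neutral control wells and 100% = L-leucinethiol positive control wells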
# Conditions: recombinant ERAP1, Leu-AMC fluorescence, 60 min; at 10.7 µM; active compounds read high
row,Structure (SMILES),inhibition
1,CS(=O)(=O)Nc1ccc2c(c1)[C@H]1C[C@H](CC(=O)NC3CCCC3)O[C@@H](CO)[C@H]1O2,-1.31%
2,CO[C@@H]1CN(C)C(=O)c2cc(NC(=O)NC3CCCCC3)ccc2OC[C@@H](C)N(C(C)=O)C[C@H]1C,1.39%
3,COc1ccc(NC(=O)N2CC(=O)N3[C@H](CO)[C@@H](c4ccc(-c5ccc(C)cc5)cc4)[C@H]3C2)cc1,1.13%
4,O=C1CN(C(=O)CN2C(=O)NC3(CCCCC3)C2=O)c2ccccc2N1,-1.69%
5,C[C@H]1CCCCO[C@H](CN(C)C(=O)NC2CCCCC2)[C@@H](C)CN([C@@H](C)CO)C(=O)c2cc(NC(=O)Nc3ccc4c(c3)OCO4)ccc2O1,-0.479%
6,O=C(Nc1cccc(F)c1)N1CC(=O)N2[C@H](C1)[C@H](c1ccc(-c3ccccc3F)cc1)[C@@H]2CO,0.092%
7,C[C@H]1CN([C@@H](C)CO)C(=O)c2cc(NC(=O)Cn3cnnn3)ccc2O[C@H]1CN(C)S(C)(=O)=O,-0.7%
8,Cc1noc(C)c1S(=O)(=O)Nc1ccc2c(c1)C(=O)N([C@H](C)CO)C[C@H](C)[C@H](CN(C)C(=O)CCC(F)(F)F)OCCCC[C@H](C)O2,0.261%
9,Cc1ccc(S(=O)(=O)Nc2ccc3c(c2)C(=O)N([C@H](C)CO)C[C@@H](C)[C@@H](CN(C)S(C)(=O)=O)OCCCC[C@@H](C)O3)cc1,3.3%
10,COc1ccccc1S(=O)(=O)N[C@@H]1CC[C@H](CC(=O)N2CCOCC2)O[C@@H]1CO,-0.783%
11,CN1C(=O)c2cc(NC(=O)C3CC3)ccc2OC[C@H]2O[C@H](CC(=O)O)CC[C@H]21,-5.19%
12,C[C@@H](NC(=O)C[C@H]1C[C@@H]2c3cc(NC(=O)C4CCC4)ccc3O[C@@H]2[C@@H](CO)O1)c1ccccc1,-1.46%
13,COc1ccc(C(=O)Nc2ccc3c(c2)C(=O)N(C)C[C@@H](OC)[C@H](C)CN(C(C)=O)[C@@H](C)CO3)cc1,2.42%
14,C[C@@H]1CCCCO[C@@H](CN(C)Cc2ccc3c(c2)OCO3)[C@@H](C)CN([C@@H](C)CO)C(=O)c2cc(NC(=O)C3CCCCC3)ccc2O1,-1.88%
15,COCCNC(=O)Nc1ccc2nc(-c3ccco3)c(-c3ccco3)nc2c1,30.5% (active)
16,COc1ccc(NC(=O)N(C)C[C@H]2Oc3ccc(N(C)C)cc3C(=O)N([C@@H](C)CO)C[C@H]2C)cc1,3.18%
17,CCCNC(=O)C[C@H]1C[C@H]2c3cc(NC(=O)COC)ccc3O[C@H]2[C@H](CO)O1,0.774%
18,COc1ccc2c3c([nH]c2c1)[C@@H](CO)N(S(C)(=O)=O)CC31CN(CC2CC2)C1,-2.67%
19,COc1ccccc1C#Cc1ccc([C@@H]2[C@H](CO)N3CCCCN(CCC(F)(F)F)C[C@@H]23)cc1,-1.03%
20,CN1CCN(C(=O)C[C@H]2CC[C@@H]3[C@H](COC[C@@H](O)CN3CC3CCCC3)O2)CC1,4.35%
21,Nc1nc2c(ncn2[C@@H]2O[C@H](C(=O)N[C@H](Cc3ccccc3)C(=O)NCC3CCCCC3)[C@@H](O)[C@H]2O)c(=O)[nH]1,2.44%
22,O=C(O)c1[nH]c2ccccc2c1C(c1cccc(O)c1)c1c(C(=O)O)[nH]c2ccccc12,34.8% (active)

row,Structure (SMILES),inhibition
1,CCCC(=O)Nc1ccc2c(c1)OC[C@@H](C)N(CC1CCOCC1)C[C@H](C)[C@H](OC)CN(C)C2=O,6.53%
2,O=C(NC1=CC(=O)c2ccccc2C1=O)c1ccccc1,2.97%
3,O=C(NCCCNCc1ccccc1)c1ccc(/C=N/O)nc1,4.32%
4,CCCN1C[C@H](C)[C@@H](OC)CN(C)C(=O)c2ccc(NC(=O)C3CCOCC3)cc2OC[C@@H]1C,-1.27%
5,O=C(Cc1ccccc1)N1C[C@@H]2[C@H](c3ccccc31)[C@@H](CO)N2C(=O)C1CCOCC1,-0.84%
6,CC(C)NC(=O)N1[C@H](CO)[C@H](c2ccccc2)C12CN(C(=O)Cc1cccnc1)C2,0.883%
7,C[C@@H]1CCCCO[C@@H](CN(C)S(=O)(=O)c2cccs2)[C@H](C)CN([C@H](C)CO)C(=O)c2cc(NC(=O)CCCN(C)C)ccc2O1,0.521%
8,C[C@@H](NC(=O)C[C@H]1C=C[C@@H](NC(=O)CN2CCOCC2)[C@@H](CO)O1)c1ccccc1,9%
9,CNC(=O)C[C@H]1CC[C@@H]2[C@H](COc3ccc(NC(=O)Nc4ccc(F)c(F)c4)cc3C(=O)N2C)O1,0.113%
10,Cc1nnc(Sc2nc3c(c(=O)[nH]c(=O)n3C)n2Cc2ccccc2)s1,-0.766%
11,C[N+](C)(C)CCNC(=O)c1cc[n+](Cc2ccccc2)c(/C=N/O)c1,105% (active)
12,Cc1nc2cccnc2nc1C,1.29%
13,C/C=C/c1ccc(C2[C@H]3CNC[C@@H]2N3C(=O)Nc2cc(F)ccc2F)cc1 (stereo partly specified),0.659% and 1.15%
14,O=C(CCN1CCCCC1)NCC[C@H]1CC[C@@H](NC(=O)C2CCOCC2)[C@H](CO)O1,3.14%
15,CCC(=O)N1[C@H](C(=O)NC2CCC2)[C@@H](CO)[C@@H]2Cn3c(cccc3=O)[C@@H]21,-1.13%
16,O=C(N[C@H]1CC[C@@H](CCNS(=O)(=O)c2ccccc2)O[C@H]1CO)c1cccnc1,-2.04%
17,Cc1cc(=O)oc2c3c(cc(OCC(=O)N[C@H](C(=O)O)c4ccccc4)c12)OC(C)(C)CC3,15.5%
18,O=C(CCN1CCCCC1)NCC[C@@H]1CC[C@H](NS(=O)(=O)c2cccc(Cl)c2)[C@H](CO)O1,-1.39%
19,COc1ccc(NC(=O)N2CC(=O)N3[C@H](CO)[C@@H](c4ccc(C#CCC5CCCC5)cc4)[C@H]3C2)cc1,-1.79%
20,Cc1ccc(-c2ccccc2[C@H]2[C@@H](C#N)N(c3ncc(-c4ccccc4)s3)[C@@H]2CO)cc1,-2.75%
21,COC(=O)C[C@H]1C[C@H]2c3cc(NC(=O)Nc4ccccc4F)ccc3O[C@H]2[C@H](CO)O1,-1.68%
22,COc1ccc2c3c(n(C)c2c1)[C@H](CO)N(C(=O)NC(C)C)CC31CCN(C(=O)NC(C)C)CC1,-0.444%

row,Structure (SMILES),inhibition
1,O=C(C[C@@H]1CC[C@@H]2[C@H](COC[C@H](O)CN2C(=O)c2ccncc2)O1)NCc1cc(F)cc(F)c1,-4.11%
2,C[C@H](CO)N1C[C@H](C)[C@H](CN(C)C(=O)Nc2ccc(C(F)(F)F)cc2)Oc2ccc(NS(=O)(=O)c3cn(C)cn3)cc2CC1=O,2.19%
3,Cc1ccc(S(=O)(=O)Nc2ccc3c(c2)C(=O)N([C@@H](C)CO)C[C@@H](C)[C@H](CN(C)Cc2ccc(Cl)c(Cl)c2)OCCCC[C@@H](C)O3)cc1,0.461%
4,O=C(C1CCC1)N1CC(=O)N2[C@H](C1)[C@@H](c1ccc(-c3ccccc3F)cc1)[C@@H]2CO,-0.661%
5,Cc1c(C)c2c(OCC(=O)NCCCO)cc3c(c2oc1=O)CCC(C)(C)O3,1.62%
6,Cc1nc2ccc(N)nc2nc1C,31.2% (active)
7,CCCC#Cc1ccc([C@@H]2[C@@H](CO)N3C(=O)CN(C(=O)Nc4cccc(F)c4)C[C@H]23)cc1,-1.93%
8,COc1cccc(-c2ccc([C@@H]3[C@@H](CO)N4C(=O)CN(C(=O)C5CCCCC5)C[C@H]34)cc2)c1,-0.992%
9,CCC(=O)N1CCC2(CC1)CN(S(C)(=O)=O)[C@@H](CO)c1c2c2ccc(OC)cc2n1C,-0.517%
10,C[C@@H]1CN([C@@H](C)CO)C(=O)c2c(c3ccccc3n2C)-c2ccccc2CO[C@@H]1CN(C)Cc1ccc2c(c1)OCCN2C,2.84%
11,CC(=O)N1Cc2cc(C(=O)NCc3cc(F)cc(F)c3)nc(-c3cccc(C4=CCCC4)c3)c2[C@@H]1CCO,3.25%
12,Cc1ccccc1S(=O)(=O)N1[C@H](C#N)[C@H](c2ccccc2)[C@@H]1CO,1.23%
13,CC(=O)NC[C@H]1[C@@H](c2ccc(C#CC(C)C)cc2)[C@@H](CO)N1Cc1ccccn1,3.95%
14,CO[C@H]1CN(C)C(=O)c2ccc(NC(=O)C3CC3)cc2OC[C@@H](C)N(C(=O)CN2CCOCC2)C[C@H]1C,5.08%
15,C[C@H]1CN([C@@H](C)CO)C(=O)Cc2cc(NC(=O)Cn3cnnn3)ccc2O[C@H]1CN(C)CC1CC1,2.17%
16,O=C(Nc1cccc(Cl)c1)N[C@@H]1CC[C@@H](CCNC(=O)C2CCOCC2)O[C@@H]1CO,-1.57%
17,CO[C@H]1CN(C)C(=O)c2ccc(NC(=O)c3ccc4c(c3)OCO4)cc2OC[C@@H](C)NC[C@@H]1C,0.503%
18,Cc1noc(C)c1NC(=O)N(C)C[C@@H]1OCCCC[C@H](C)Oc2ccc(NC(=O)C3CCCCC3)cc2C(=O)N([C@H](C)CO)C[C@@H]1C,1.95%
19,CCNC(=O)Nc1ccc2c(c1)C(=O)N(C)[C@H]1CC[C@@H](CC(=O)N[C@@H](C)c3ccccc3)O[C@H]1CO2,-1.42%
20,CO[C@H]1CN(C)C(=O)c2ccc(NC(=O)CC(F)(F)F)cc2OC[C@H](C)N(C(=O)C2CC2)C[C@H]1C,1.15%
21,CC(C)NC(=O)N1[C@H](C(=O)N2CCc3ccccc3C2)[C@@H](CO)[C@@H]2Cn3c(cccc3=O)[C@@H]21,0.844%
22,COc1cccc2c1C(=O)c1c(O)c3c(c(O)c1C2=O)CC(O)(C(C)=NNC(=O)c1ccc(Cl)c(Cl)c1)CC3OC1CC(N)C(O)C(C)O1 (stereo unspecified),42% (active)
